# MARV entry inh = qHTS for inhibitors of binding or entry into cells for Marburg Virus; Marburg virus pseudotyped entry inhibition, cell reporter; Potency, µM (top dose mostly 37.8 µM), for inactives: at the highest dose activity change, negative = inhibition, hits mostly inhibitors; actives 1.8% (n = 300,000); AID 540276, 2011; calls by dose curve; tested in HEK293 cells; note: potency is the fitted concentration of half-maximal effect; % is set by controls: 0 for no effect and ±100 for the full control effect
# AMA1 RON2 block = qHTS for Inhibitors of AMA1-RON; Towards Development of Antimalarial Drug Lead: Primary Screen. actives 0.2% (n = 360,000). AlphaScreen AMA1-biotinylated RON2 peptide binding. Potency, µM (doses to about 58.2 µM), inactives show top-dose activity change, negative = inhibition, usual class: inhibitors. AID 720542, 2013; active = well fitted inhibition curve with a large enough effect; inconclusive = small, poorly fitted or top-dose-only effect; inactive = no such curve, though single readings can be large or run the other way;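 note: potency is the fitted concentration of half-maximal effect; 0% = vehicle wells and -100% = peptide control; nearly all actives have a fitted effect of over 45% in size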
#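 AMA1 (3D7) with his tag at 25 nM final met compounds first, then biotinylated RON2 peptide at 25 nM; detection used donor plus acceptor beads, 10 µg/mL apiece, read by AlphaScreen after 30 min at room temperature.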
# Shiga toxin inh = A qHTS for Small Molecule Inhibitors of Shiga Toxin; Vero cells, Shiga toxin protein synthesis inhibition reporter; inhibition, % at 38.7 µM; actives 9.2% (n = 290,000); AID 2315, 2010; in the data active = inhibition mostly above about 28%, no sharp cut-off; inactive = mostly below about 43%; note: 0% is about no effect
# CHX counter = Cycloheximide Counterscreen for Small Molecule Inhibitors of Shiga Toxin; AID 2314, 2010; max response, %; cell reporter, cycloheximide protein synthesis inhibition counterscreen; actives 12% (n = 300,000); in the data active = max response mostly above about 13%, no sharp cut-off; inactive = mostly below about 14%; note: read at 38.3 µM for the half of the compounds with a filed dose; 0% is about no effect
# Lassa entry inh = qHTS for Inhibitors of binding or entry into cells for Lassa Virus | Lassa virus pseudotype entry inhibition, cell reporter | Potency, µM (series often up to 37.9 µM), without a hit: at the top dose activity change, negative = inhibition, most hits filed as inhibitors | actives 1.2% (n = 300,000) | AID 540256, 2011; calls by dose curve; tested in HEK293 cells; note: potency is the fitted concentration of half-maximal effect; % is set by controls: 0 for no effect and ±100 for the full control effect; nearly all actives have a fitted effect of over 50% in size
# Numbers without * were called inactive; ? = inconclusive; . = no result given; + = active, no number; [ ] = dose if it differs, or a comment. This is one part of a sample in which hits are shown more often than they occur.
SMILES,MARV entry inh,AMA1 RON2 block,Shiga toxin inh,CHX counter,Lassa entry inh
Cn1c(-c2ccc(F)cc2)cnc1NCc1ccccc1F,.,?,19,17*,.
Cc1[nH]c2ccccc2c1/C=N/Nc1nc(Nc2ccccc2)nc(N2CCOCC2)n1,0.33µM*,32%,16,20*,5.8µM*
O=C(NCCCN1CCCC1=O)Nc1ccc(Br)cc1Cl,.,0%,38*,28*,.
CCOC(=O)CN1CCS(=O)(=O)CC1,6%[46.1 µM],16%,15,-4,20%[46.1 µM]
C(=C\c1ccc2ccccc2n1)/c1ccccc1,.,53%,16,13,.
CC(=O)c1ccc(NCCC(=O)c2ccccc2)cc1,?,10%,23,11,7%[46.1 µM]
CC(C)(C)OC(=O)NS(=O)(=O)NCc1ccco1,.,.,12,6,.
CCOC(=O)N1CCC(NC(=O)c2ccc3c(c2)N(Cc2ccc(F)cc2)C(=O)c2ccccc2S3=O)CC1 (stereo not given),-27%[46.1 µM],.,.,.,-30%[46.1 µM]
CCCN1C(=O)c2ccc(C(=O)Nc3nccs3)cc2C1=O,3%,4%,65*,11*,6%
O=C(Nc1ccc(N2CCN(C(=O)c3ccco3)CC2)cc1)c1cc(Br)ccc1Cl,10µM*,-5%[11.6 µM],.,.,?
CCOC(=O)c1cn2nc(Oc3ccccc3)ccc2n1,?,2%,93*,71*,?
O=C(NCc1ccccc1)c1csc2c1CCCC2,.,2%,31,20,.
Cc1ccc(C(=O)Nc2cccc([N+](=O)[O-])c2)cc1S(=O)(=O)Nc1ccc(NC(=O)c2ccccc2)cc1,?,-7%,15,-1,?
COc1ccc(CNCCC(c2ccc(F)cc2)c2ccc(OC)cc2)cc1 (stereo not given),11µM*,-2%[11.6 µM],-17,-8,13µM*
Cc1nn(Cc2ccccc2)c2ncccc12,1%,10%,-15,-1,10%
N#Cc1c(NC(=O)c2ccncc2)sc2c1CCC2,7%,-15%,47*,17*,-3%
CCOC(=O)c1c(S(=O)(=O)N2CCC(C(=O)Nc3cccc(C#N)c3)CC2)c(C)n(C)c1C,.,.,.,.,-15%[46.1 µM]
C=CCNc1nc(Cl)nc(Nc2ccc(OC)cc2)n1,?,-8%,64*,22*,-13%
O=C(Nc1nc2ccccc2s1)NC1CCCCC1,.,-8%,125*,40*,.
O=C(O)c1cc(C2CC2)nn1-c1ccccc1,-4%,2%,-10,-1,0%
Cc1nc(NCCCn2ccnc2)c2oc3ccccc3c2n1,-2%,-2%,33,16*,18%
N#Cc1nc(Cc2ccccc2)oc1NCc1ccccc1,?,-16%,+,28*,-4%
CCC1(CC)CCNC1=O,.,.,12,1,.
Cc1nc(-c2cccc(-c3noc(C)n3)c2)no1,2%,-2%,40,8,1%
COc1ccc(-c2oc3cccnc3c2C#CCO)cc1,.,-2%,-7,-2,.
SMILES,MARV entry inh,AMA1 RON2 block,Shiga toxin inh,CHX counter,Lassa entry inh
CCCCn1nnnc1C(c1ccccc1)N1CCN(c2cccc(C)c2C)CC1 (stereo not given),.,-9%,.,.,.
COc1ccccc1CNC(=O)C(=O)NCC1CCCO1 (stereo not given),5%,-1%,62*,24*,14%
CCCCc1nnc(NC(=O)C=C(C)C)s1,0%,-3%,19,5,-9%
N/C(=N\NC(=O)c1sccc1OCc1ccc(Cl)cc1Cl)c1ccccn1,8.9µM*,33%,-5,3,?
COc1ccccc1-c1noc(-c2ccco2)n1,?,12%,80*,51*,?
O=C(NC(=S)Nc1ccccc1O)c1ccc(-c2ccc(Cl)cc2)o1,11%,61%,-4,-2,3%
Cn1cc(/C=N/NC(=O)c2ccccc2O)c2ccccc21,.,157%,53,25*,.

# Assay outcomes as filed in PubChem BioAssay.
